{
  "source": "PubChem BioAssay AID1224861",
  "about": "(National Center for Advancing Translational Sciences (NCATS), 2016)",
  "note": "Results filed as inconclusive are left out. Values without a mark were called inactive. Active and inactive are the calls of the source. Calls follow the shape of the dose curve; as a rule, active = well fitted cell-killing curve with a large enough effect; inconclusive = small, poorly fitted or top-dose-only effect, or effect the other way; inactive = flat fitted curve, though single readings scatter.",
  "data": [
    {"experiment": "Compound cytotoxicity measured by an ATP content assay as a counter-screen for lead compounds in human astrocytes", "details": "human astrocytes viability, ATP luminescence; series mostly up to 46.1 µM; activity change, negative = cytotoxicity: at the top concentration", "procedure": "National Center for Advancing Translational Sciences [NCATS] Johns Hopkins University School of Medicine Florida State University Assay Overview: Many compounds can cause cytotoxicity at high compound concentrations. […] The compound cytotoxicity may also cause side effects or toxicity in human. Thus, the compound cytotoxicity needs to be measured in each cell type and each compound incubation time - same as these in the compound screening assay. The compound cytotoxicity can be measured by cell viability assays such as the ATP content assay. We use an ATP content assay kit for cell viability measurement. It measures ATP content (level) in human astrocytes using a luminescence readout that is proportional to viable cell numbers. Decrease in the luminescence signal after the compound treatment indicates reduced cell viability and cell death caused by compound treatment.\nAssay Protocol Summary: The medium for astrocytes contains AM basal medium (ScienCell, Cat.# 1801), AGS (ScienCell, Cat.# 1801), 10% FBS, and 1% Pen/Strep. The ATP content assay kit (PerkinElmer, Cat.# 6016731) was used to determine cell viability. The reagent was reconstituted and prepared as described by the manufacturer. Cells were seeded in 384- or 1536-well assay plates and cultured at 37 C with 5% CO2 for 16 to 20 hours. The typical cell seeding density in the 1536-well plate assay is 350 cells/well in 3 ul medium for astrocytes in the tissue cultured treated/PDL coated plates. Compounds were added to cells and incubated for a specific time such as 6, 24, or 72 hours before addition of the reagent mixture of the ATP content assay kit at 1:1 ratio. After incubation at room temperature for 10 minutes, the luminescence intensity in assay plates was measured using a ViewLux plate reader (PerkinElmer). […] The percentage inhibitions of the decreased cell viability by small molecules were then calculated that indicate compound cytotoxicity.", "values": [
      {"smiles": "CC(C(=O)O)c1ccc2c(c1)[nH]c1ccc(Cl)cc12", "note": "(stereo not given)", "activity change, negative = cytotoxicity": "5.69%"},
      {"smiles": "CCCCCCCC/C=C/C(=O)O", "activity change, negative = cytotoxicity": "11.4%"},
      {"smiles": "CCCCCCCCCCCC(=O)[O][Sn]([CH2]CCC)([CH2]CCC)[O]C(=O)CCCCCCCCCCC", "activity change, negative = cytotoxicity": "1.27%"},
      {"smiles": "O=C(O)CCC(=O)c1ccc(-c2ccccc2)cc1", "activity change, negative = cytotoxicity": "4.23%"},
      {"smiles": "O=C(O)c1ccccc1Nc1cccc(C(F)(F)F)c1", "activity change, negative = cytotoxicity": "0.0564%"},
      {"smiles": "O=C(Nc1ncc([N+](=O)[O-])s1)c1cccs1", "activity change, negative = cytotoxicity": "-6.69%"},
      {"smiles": "Nc1nc2ccc([N+](=O)[O-])cc2s1", "activity change, negative = cytotoxicity": "7.77% [at 88.3 µM]"},
      {"smiles": "CN(C)c1ccc2cc(C(=O)N[C@@H](CCCN=C(N)CCl)C(=O)NCc3ccccc3)ccc2c1", "activity change, negative = cytotoxicity": "16.8%"},
      {"smiles": "CS(=O)(=O)c1ccc(-c2cn3ccccc3n2)cc1", "Potency": "8.69 µM (active)"},
      {"smiles": "O=C1C[C@@H](c2ccc(O)cc2)Oc2cc(O)cc(O)c21", "activity change, negative = cytotoxicity": "3.17%"},
      {"smiles": "O=C(O)c1ccccc1NCCc1ccccc1", "activity change, negative = cytotoxicity": "11.8%"},
      {"smiles": "CO[C@H]1C(=O)[C@]2(C)[C@@H](OC)C[C@H]3OC[C@@]3(OC(C)=O)[C@H]2[C@H](OC(=O)c2ccccc2)[C@]2(O)C[C@H](OC(=O)[C@H](O)[C@@H](NC(=O)OC(C)(C)C)c3ccccc3)C(C)=C1C2(C)C", "activity change, negative = cytotoxicity": "-18.2%"},
      {"smiles": "O=C1C(Cl)=C(NCCN2CCOCC2)C(=O)c2ncccc21", "Potency": "7.74 µM (active)"},
      {"smiles": "COc1ccc(CC2=NN3C([C@@H](CCc4ccccc4)[C@@H](C)O)=NC(C)C3C(=O)N2)cc1OC", "note": "(stereo not given in full)", "activity change, negative = cytotoxicity": "5.6%"},
      {"smiles": "O=S(=O)(O)CCSSCCS(=O)(=O)O", "activity change, negative = cytotoxicity": "-2.01%"},
      {"smiles": "O=c1c(-c2ccc(O)cc2)coc2cc(OC3O[C@H](CO)[C@H](O)[C@H](O)[C@H]3O)cc(O)c12", "note": "(stereo not given in full)", "activity change, negative = cytotoxicity": "-29.9%"},
      {"smiles": "Oc1cc(O)cc(/C=C/c2ccc(O)c(O)c2)c1", "Potency": "8.69 µM (active)"},
      {"smiles": "CC(C)c1ccc2oc3nc(N)c(C(=O)O)cc3c(=O)c2c1", "Potency": "2.75 µM (active)"},
      {"smiles": "C[C@H](NC(=O)C(=O)Nc1ccccc1C(C)(C)C)C(=O)N[C@@H](CC(=O)O)C(=O)COc1c(F)c(F)cc(F)c1F", "activity change, negative = cytotoxicity": "-9.95%"},
      {"smiles": "O=C1NC(=O)C(=Cc2ccc(-c3ccc(F)cc3)o2)S1", "activity change, negative = cytotoxicity": "-3.28%"},
      {"smiles": "Cc1cc(O)c2ccccc2c1O", "Potency": "8.69 µM (active)"},
      {"smiles": "CC(C(=O)O)c1ccc(C(=O)c2ccccc2)s1", "note": "(stereo not given)", "activity change, negative = cytotoxicity": "-13.1%"},
      {"smiles": "CN1CCN(c2cc3c(nn2)Oc2ccccc2N3C)CC1", "activity change, negative = cytotoxicity": "9.89% [at 23.8 µM]"},
      {"smiles": "Oc1ccc(/C=C/c2cc(O)cc(O)c2)cc1", "Potency": "10.9 µM (active)"},
      {"smiles": "CN1CC(=O)N/C1=N/C(=O)Nc1cccc(Cl)c1", "activity change, negative = cytotoxicity": "10.6%"},
      {"smiles": "O=c1cc(-c2ccccc2)oc2cc(O)c(O)c(O)c12", "activity change, negative = cytotoxicity": "-2.73%"},
      {"smiles": "CCN1CCC(n2cc(CNc3cc(Cl)c4ncc(C#N)c(Nc5ccc(F)c(Cl)c5)c4c3)nn2)CC1", "activity change, negative = cytotoxicity": "-4.32%"},
      {"smiles": "Nc1ncnc2c1ncn2[C@@H]1O[C@@H](CO)[C@H](O)[C@H]1O", "activity change, negative = cytotoxicity": "-1.06% [at 23.8 µM]"},
      {"smiles": "CC(C(=O)O)c1ccc(C(=O)c2cccs2)cc1", "note": "(stereo not given)", "activity change, negative = cytotoxicity": "-16.1%"},
      {"smiles": "O=C(Nc1ccc(C(=O)O)c(O)c1)c1ccccc1", "activity change, negative = cytotoxicity": "10%"},
      {"smiles": "CCOC1OC(=O)C[C@H]1NC(=O)[C@@H]1CCCN1C(=O)[C@@H](NC(=O)c1ccc(N)c(Cl)c1)C(C)(C)C", "note": "(stereo not given in full)", "activity change, negative = cytotoxicity": "8.7%"},
      {"smiles": "C[C@@H]1CCN(C(=O)CC#N)C[C@H]1N(C)c1ncnc2[nH]ccc12", "activity change, negative = cytotoxicity": "0.0793%"},
      {"smiles": "Nc1ccc(O)c(C(=O)O)c1", "activity change, negative = cytotoxicity": "-2.4%"},
      {"smiles": "CC1(C)Cc2c(sc(NC(=S)NC(=O)c3ccccc3)c2C(=O)O)CO1", "activity change, negative = cytotoxicity": "1.95%"},
      {"smiles": "O=C(CS)Nc1ccccc1", "activity change, negative = cytotoxicity": "-0.969%"},
      {"smiles": "OCc1ccc(-c2ccc(-c3ccc(CO)s3)o2)s1", "Potency": "21.8 µM (active)"},
      {"smiles": "Cc1ccc(O)c(N=Nc2ccccc2)n1", "Potency": "4.35 µM (active)"},
      {"smiles": "CC(C)OC(=O)CCCC=CC[C@@H]1[C@H](C=C[C@@H](O)COc2cccc(C(F)(F)F)c2)[C@H](O)C[C@@H]1O", "activity change, negative = cytotoxicity": "8.58%"},
      {"smiles": "Nc1ccc(N=Nc2ccccc2)c(N)n1", "activity change, negative = cytotoxicity": "1.34%"},
      {"smiles": "O=c1cc(-c2ccccc2)oc2cc(O)cc(O)c12", "activity change, negative = cytotoxicity": "-1.78%"}
    ]}
  ]
}
